{
  "source": "paper PMC12136788",
  "binders": {"B1": {"name": "chr11:134117569:134117570:+_ENSG00000151502_ENST00000281187|hu_hu|motif|central (ssRNA)", "RNA": "GGGAGUUCUACAGUCCGACGAUCAGAAACAUGUAAACACUGCAGCUGCUUAAUUACAAGUUGCACUGCUUGAUUUAGUACCGGUGCACUCCCAGGUUUGGGGACCUUAAGAGAGGGGGACAGGAGCCUCCCCUCACUUUCACACAACAGAGGAUUGAGCAUCA"}, "B2": {"name": "chr18:65376317:65376318:+_ENSMUSG00000024589_ENSMUST00000163516|mus_hu|FALSE|FALSE (ssRNA)", "RNA": "GGGAGUUCUACAGUCCGACGAUCUUUCAUGCCAACAGGAAGCUAACCCUUUUCUAGAAAACGUUCUCCAAGCUCCCGUCCUAAUGCUGUGGCACUUUCUCUGACAUACUGAGAACACUCUGGGGUGGGGGUGUGUGUAUGCAACAACAGAGGAUUGAGCAUCA"}, "B3": {"name": "56885736_56885856_9979_3pUTR_ENSMUSG00000055296_ENSMUST00000068792|mouse|control|control (ssRNA)", "RNA": "GGGAGUUCUACAGUCCGACGAUCAUCUUAUAUUGAUCUAGAUUUGACCACAGAUAAACCUUGUACUGCCUAGUCUUGUGUCAACUUGACACAGCUGGAGUUAUCACAGAGAAAGGAGCUUCAGUUGAGGAAAUGCCUCCAUGACAACAGAGGAUUGAGCAUCA"}, "B4": {"name": "chr13:99559765:99559766:-_ENSMUSG00000041685_ENSMUST00000040340|mus_mus|motif|central (ssRNA)", "RNA": "GGGAGUUCUACAGUCCGACGAUCCUGAACUUCCUUUAUUAAUUCCUGUAAUUUUCUAACAAGAUCCAAAUGACAAUUUGCGGAUUUCUCUGUAGAUGUUUUGAAUACAUCCCACAUUGGUGCAAAUGUUCCAAGUUGUGAAUACAACAGAGGAUUGAGCAUCA"}, "B5": {"name": "chr11:75578338:75578339:+_ENSMUSG00000020849_ENSMUST00000067664|perfect_dup|motif|central (ssRNA)", "RNA": "GGGAGUUCUACAGUCCGACGAUCUUAAGAACUUUUGAAAACUGUUUAAAAAAAAAAAAAAAAAACCAACAGGGCAGGAACCGGAAUUCUGAGACCAAAUGUAAAAGUCAGAUUUGGUGGUUCUCAGUGACAAUGGGGAGUUUCCAACAGAGGAUUGAGCAUCA"}, "B6": {"name": "chr2:35037708:35037709:-_ENSMUSG00000026878_ENSMUST00000028238|mus_hu|FALSE|FALSE (ssRNA)", "RNA": "GGGAGUUCUACAGUCCGACGAUCCUGUUUUUACAACAGAGUUUUUUCUUUUUUUUUAAUUAAACCCAGUAAGAUGUACAGAAGACAAUGAGGCAGUAAAAAGUACUGCUUCCAACAGACAGAGGUGAAAGGUCAAAUGAGGGGCAACAGAGGAUUGAGCAUCA"}, "B7": {"name": "chr13:31725248:31725249:-_ENSG00000120694_ENST00000320027|perfect_dup|motif|central (ssRNA)", "RNA": "GGGAGUUCUACAGUCCGACGAUCUUUGGAUUUUGCAUCCAAUUUGUACUUGGUUUUAAAUUCAGCACAAAAAUGUUCGGCGGGCUUCUCAUCAAAGUUCUUUCCUCCUAAGAAGGGAUCAAAAGCUGUGCCUAGAACCUUCAGCAACAGAGGAUUGAGCAUCA"}, "B8": {"name": "chr1:60041781:60041782:+_ENSMUSG00000041040_ENSMUST00000036540|mus_mus|motif|central (ssRNA)", "RNA": "GGGAGUUCUACAGUCCGACGAUCUUAAGGAGUGAAUCUCAACUUUACAAAUUUAGUAAUGGCAAGUUUACUUUAGUUUCCGGAAAGAAAACCUCAGGAUCUCAGUUCAAUCCCAGACAGAGAAAGCUCUCCAUGGGGCCACUGCAACAGAGGAUUGAGCAUCA"}, "B9": {"name": "chr11:75578338:75578339:+_ENSMUSG00000020849_ENSMUST00000067664|perfect_dup|FALSE|FALSE (ssRNA)", "RNA": "B5 RNA with G82U, G83A"}},
  "note": "Where a chain is given by its changes, count along the chain named. In all, about 24,000 sequences were measured (“enrichment r”: median about 0.99, highest 2% from about 3.7 on). For the sample, the highest values were picked, then their nearest neighbours and some sequences at random.",
  "data": [
    {"target": "T1, UNK ZnF1-3 (human, UniProt Q9C0B0 31-174)", "T1 sequence": "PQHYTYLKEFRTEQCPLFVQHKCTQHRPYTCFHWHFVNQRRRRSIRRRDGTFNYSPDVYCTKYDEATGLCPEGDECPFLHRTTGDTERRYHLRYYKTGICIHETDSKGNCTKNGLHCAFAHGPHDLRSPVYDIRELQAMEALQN", "assay": "nsRBNS (natural sequence RNA bind-n-seq); RBNS binding buffer (assumed for nsRBNS): 25 mM Tris pH 7.5, 150 mM KCl, 3 mM MgCl2, 0.01% Triton X-100, 500 ug/ml BSA, 20 U/ml SUPERase-In, 4 C; UNK is unkempt and MSI1 is Musashi-1; names of the RNAs are library labels; protein concentration not given here; high values mean tight binding", "units": {"binding signal": "enrichment R"}, "values": [
      {"binder": "B1", "binding signal": 0.758},
      {"binder": "B2", "binding signal": 0.949},
      {"binder": "B3", "binding signal": 1.28},
      {"binder": "B4", "binding signal": 0.623},
      {"binder": "B5", "binding signal": 5.06},
      {"binder": "B6", "binding signal": 1.64},
      {"binder": "B7", "binding signal": 1.17},
      {"binder": "B8", "binding signal": 0.919},
      {"binder": "B9", "binding signal": 4.7}
    ]}
  ]
}
